Data on 40 molecules can be found in PubChem BioAssay (NCI).

Compounds without any hit were thinned out: in the full panel of roughly 83,000, 20% have a hit.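 Growth was measured after 48 h exposure to one concentration of compound in 96-well plates. Values under 10 count as active.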 Calls of active or inactive are those of the source.

This test relates to MDA-MB-468 breast. The test is described as follows: NCI-60 one-dose screen, 48 h (100 = growth as untreated, 0 = no growth, -100 = all killed). The note with it: 10 µM unless noted.
In the case of `Cc1ccc2nc(NC(=O)CSc3nc(Nc4ccc([N+](=O)[O-])cc4)c(C#N)c(-c4ccccc4)n3)sc2c1`, the growth is 105% (inactive).
With `Cn1cc(-c2nnc(N)nc2-c2cn(C)c3ccc(F)cc23)c2cc(F)ccc21` the figure was 99.8% (inactive); with `O=C(O)c1ccc(-c2nn(-c3ccc(C(=O)O)cc3)cc2CNc2ccc(Br)cc2)cc1`, 114% (inactive); with `Cn1cc(-c2csc(-c3cn(C)c4ncccc34)n2)c2ccccc21`, 18% (inactive).
With `COc1ccc(/C=C2/C(=O)ON=C2C)cc1` the figure was 103% (inactive); with `CCOc1nc(-c2ccccc2)cc2c(O)c(C(=O)N/N=C/c3ccc(O)cc3O)[nH]c(=O)c12`, 29.9% (inactive); with `CCOC(=O)c1cc(C(=O)c2ccc(OC)c(OC)c2)n2ccncc12`, 99.5% (inactive).
Regarding `CCOc1ccccc1/C=N/N1CCCCCC1`, the growth was 108% (inactive).
`CCNC(=O)c1[nH]cc(-c2ccc(OC)cc2)c1-c1cc(OC)cc(OC)c1`: the growth was 76.2% (inactive).
With `O=C(CN1N=C(c2ccc(F)cc2)CCC1=O)Nc1nc2ccccc2s1` the figure was 97.7% (inactive).
With `Nc1ccccc1-c1ccc(-c2ccc(Cl)cc2)c2c1[nH]c1ccccc12` the figure was 91.5% (inactive); with `C=C=COc1cccc(/C(N)=N/C(N)=N/c2nc3ccccc3s2)c1`, 102% (inactive).
With `Clc1ccc2c(NCCCNCc3ccc4c(c3)OCO4)ccnc2c1` the figure was -11.9% (active).
Consider `NS(=O)(=O)c1ccc(N2N=C(c3ccccc3)CCC2=O)cc1`, for which the growth was 96.3% (inactive).
With `Cc1cc(Cl)cc(Cc2cc(Cl)cc(C)c2O)c1O` the figure was 50.2% (inactive); with `COc1cccc(/C=C2\C=C(c3ccccc3)N(Cc3ccccc3)C2=O)c1`, 45.3% (inactive).
On to `COc1cc(NCC(O)CN(CC(C)C)CC(C)C)c2nc(C)ccc2c1` (stereo not given), for which the growth was -6.94% (active).
In the case of `COC(=O)c1ccc(NC(=O)CCl)cc1`, the growth is 83.2% (inactive).
With `Cc1nc2cc(-n3c(-c4ccc(F)cc4)nc4ccccc4c3=O)ccc2n1Cc1ccccc1` the figure was 15.2% (inactive).
With `COc1cc(C2Cc3ncccc3-c3[nH]c(=O)c4cccnc4c32)cc(OC)c1OC` (stereo not given) the figure was 22.8% (inactive); with `N#Cc1cnc(NCCc2ccncc2)nc1-n1cnc2ccccc21`, 74.2% (inactive); with `CCN1C(=S)N(CC)C2C1NC(=S)N2/N=C/C=C/c1ccccc1OC` (stereo not given), 9.04% (active).
For `N#CC[C@H](C1CCCC1)n1cc(-c2ncnc3[nH]ccc23)cn1`, the growth is 71.3% (inactive).
The figure for `C=CCn1c(SCC(=O)Nc2ccc(C(=O)/C=C/c3ccc(C)cc3)cc2)nnc1-c1c[nH]c2ccccc12` is 85.3% (inactive); for `COC(=O)c1c2c(c(C)[n+]([O-])c1C)C(=O)C(NCc1cccc(Cl)c1)=CC2=O` it is -26.3% (active); for `CCOC(=O)C1=C(C)NC(SCc2nnc(-c3ccc(Cl)cc3)o2)=NC1c1ccc(Br)cc1` (stereo not given) it is 58.2% (inactive).
With `CC(=O)O[C@@H]1[C@@H](OC(C)=O)[C@H](OC(C)=O)CO[C@H]1Nc1cccc2ccccc12` the figure was 104% (inactive); with `CCOC(=O)Oc1c(OC)cc(C(=O)c2ccc(OC)c(OC(=O)CCl)c2OC)cc1OC`, 0.206% (active); with `COC(=O)c1cc(-c2ccc(S(C)(=O)=O)cc2)[nH]c1N/N=C/c1c(Cl)cccc1Cl`, 15.7% (inactive).
With `CN(C)C(=O)c1cc2cnc(Nc3ccc(-c4csc5c(=O)cc(N6CCNCC6)oc45)cc3)nc2n1C1CCCC1` the figure was 19.6% (inactive).
For `CC(C)(C)CC(C)(C)c1ccc(OCCOCC[N+](C)(C)Cc2ccccc2)cc1`, the growth was -81.8% (active).
With `c1ccc2c(NCCCN3CCN(CCCNc4c5ccccc5nc5ccccc45)CC3)c3ccccc3nc2c1` the figure was -73.2% [100 µM] (active).
With `NCCNc1nc(Nc2ccc(-c3nc4ccccc4[nH]3)cc2)c2cn[nH]c2n1` the figure was 57.2% (inactive); with `CC(=O)Nc1ccc(S(=O)(=O)NC2CCCCC2)cc1`, 93.9% (inactive); with `O=C(N/N=C/c1cc(Cl)ccc1O)C(=O)N/N=C/c1cc(Cl)ccc1O`, 61.3% (inactive).
The figure for `Fc1ccc(NCCS)cc1` is 106% (inactive); for `CCOc1ccc(NC(=O)Nc2ccc(OCC)cc2)cc1` it is 106% (inactive).
`COc1ccc(Nc2nc(N/N=C/c3ccc(O)cc3)nc(Nc3ccc([N+](=O)[O-])cc3)n2)cc1`: the growth is 117% (inactive).
As for `CCC1CCc2nc3sc(C(=O)Nc4cccc(F)c4)c(N)c3cc2C1` (stereo not given), the growth is 23.4% (inactive).
The figure for `O=C1NC(=O)C(c2ccc(Cl)cc2Cl)N1` (stereo not given) is 106% (inactive).
